Results: PubChem BioAssay (Tox21)
Inconclusive results are not listed. Calls of active or inactive are those of the source. Calls come from the whole dose curve; as a rule, active = well fitted activation curve with a large enough effect in the repeat runs; inconclusive = weak or mixed curves; inactive = flat fitted curve, though single readings scatter.

assay: A CellTox Green Cytotoxicity Assay to monitor cytotoxicity in HepG2 cells - 16 hour (AID 1224876); conditions: CellTox Green fluorescence; series mostly up to 76.8 µM; cytotoxicity increase: at the top concentration; note: nearly all actives have a fitted effect of over 45% in size
Excerpt: National Center for Advancing Translational Sciences [NCATS]
NIH Chemical Genomics Center [NCGC]
U.S. Environmental Protection Agency [EPA]
National Institutes of Environmental Health Sciences [NIEHS]
National Toxicology Program [NTP]
Cell-based models are critical for drug discovery. Determining the natural cytotoxic effects resulting from test compounds is an essential research activity. A CellTox Green Cytotoxicity Assay to monitor cytotoxicity in real time of continues cell culture during 40 hours of the compound treatment was used to screen Tox21 10K library compounds in HepG2 cells. CellTox Green Cytotoxicity Assay is a nonlytic, homogeneous, biofluorescent method to measure cytotoxicity in cell culture after experimental manipulation. The assay system uses a proprietary asymmetric cyanine dye that is excluded from viable cells but preferentially stains the dead cell's DNA. […] Viable cells produce no appreciable increases in fluorescence. Therefore, the fluorescence signal produced by the binding interaction with dead cell DNA is proportional to cytotoxicity.
The mixture of HepG2 cell suspension and reagents were dispensed at 600cells/6 ul/well in 1536-well tissue culture treated black solid bottom plates using a Multidrop dispenser. After the assay plates were incubated at a 37 C/5% CO2 incubator for 5 hours, 23 nL of compounds dissolved in DMSO, positive and negative controls was transferred to the assay plate by a pintool work station. The plates were incubated at 37 C for 40 hours. The fluorescence intensity were measured at 0h, 8h, 16h, 24h, 32h and 40h time points using ViewLux plate reader during compound treatment.
% is set by controls: 0 for no effect and ±100 for the full control effect.

| SMILES | cytotoxicity increase | Potency |
| --- | --- | --- |
| CCn1cc(C(=O)O)c(=O)c2cc(F)c(N3CCNCC3)nc21 | 10.6% [at 35.3 µM] (inactive) | – |
| CCCCC/C(=C\c1ccccc1)CO | 5.54% (inactive) | – |
| CCCCCCCC/C=C\CCCCCCCC(=O)OC(CO)CO | -11.5% (inactive) | – |
| CCc1c2c(nc3ccc(OC(=O)N4CCC(N5CCCCC5)CC4)cc13)-c1cc3c(c(=O)n1C2)COC(=O)[C@]3(O)CC | 10.7% [at 35.3 µM] (inactive) | – |
| C=CC(C)=CCC=C(C)C | -1.82% (inactive) | – |
| Oc1ccc(Nc2ccccc2)cc1 | -0.282% (inactive) | – |
| O=c1[nH]c2ccc(S(=O)CCN3CCC(Cc4ccc(F)cc4)CC3)cc2o1 (stereo not given) | 0.984% (inactive) | – |
| CC(=N\O)/C(C)=N/O | 1.29% (inactive) | – |
| CC(=O)Nc1ccccc1C | -16.6% (inactive) | – |
| CNC(=S)NC | -0.994% (inactive) | – |
| C[C@@H]1C[C@H]2[C@@H]3CCC4=CC(=O)C=C[C@]4(C)[C@@]3(F)[C@@H](O)C[C@]2(C)[C@@]1(O)C(=O)CO | -1.24% (inactive) | – |
| CCOC(=O)OCC | 2.76% (inactive) | – |
| Cn1c(=O)c2c(ncn2CC(=O)O)n(C)c1=O | -16% [at 35.3 µM] (inactive) | – |
| CCC1(C)CC(=O)NC1=O (stereo not given) | -13.9% [at 35.3 µM] (inactive) | – |
| O=C(CS)OCCOC(=O)CS | -5.24% (inactive) | – |
| CCC(C(=O)OCCOCCN(CC)CC)c1ccccc1 (stereo not given) | -22.5% [at 35.3 µM] (inactive) | – |
| CO[Si](C)(OC)OC | 0.7% (inactive) | – |
| CC(C)c1nnc2ccc(-c3ocnc3-c3cc(F)ccc3F)cn12 | -1.74% (inactive) | – |
| Nc1nccs1 | -0.236% (inactive) | – |
| CC(Cl)C(Cl)Cl (stereo not given) | 7.87% (inactive) | – |

| SMILES | cytotoxicity increase | Potency |
| --- | --- | --- |
| CCOc1cc(N)c(Cl)cc1C(=O)NCC1CN(Cc2ccc(F)cc2)CCO1 (stereo not given) | -0.272% [at 35.3 µM] (inactive) | – |
| CN(C(=O)C(Cl)Cl)c1ccc(OC(=O)c2ccco2)cc1 | 3.96% [at 35.3 µM] (inactive) | – |
| O=C(O)C(Cc1cc(I)c(O)c(I)c1)c1ccccc1 (stereo not given) | 0.222% [at 35.3 µM] (inactive) | – |
| CCC(=O)OC/C=C/c1ccccc1 | – | inactive |
| C=CCOC(=O)/C=C\C(=O)OCC=C | -2.09% (inactive) | – |
| COC(=O)Nc1nc2ccc(C(=O)c3cccs3)cc2[nH]1 | 7.85% [at 35.3 µM] (inactive) | – |
| CCCCC(CC)CNCC(CC)CCCC (stereo not given) | 4.05% (inactive) | – |
| O=C(c1ccc(O)cc1)c1ccc(Cl)cc1 | -7.59% (inactive) | – |
| N#C/C(=C1\SCC(c2ccccc2Cl)S1)n1ccnc1 (stereo not given) | 0.793% [at 35.3 µM] (inactive) | – |
| Cc1cc(OI)c(C(C)C)cc1-c1cc(C(C)C)c(OI)cc1C | -8.4% [at 35.3 µM] (inactive) | – |
| OC(CCCN1CCCCC1)(c1ccccc1)c1ccccc1 | 0.21% [at 35.3 µM] (inactive) | – |
| c1ccc(COCc2ccccc2)cc1 | -12.1% (inactive) | – |
| CCC(Cc1ccccc1)(C(=O)c1ccc(N2CCOCC2)cc1)N(C)C (stereo not given) | -6.49% (inactive) | – |
| O=[N+]([O-])c1cccc(S(=O)(=O)NCCNS(=O)(=O)c2cccc([N+](=O)[O-])c2)c1 | -2.48% [at 35.3 µM] (inactive) | – |
| CCC(=O)Oc1ccc(/C(CC)=C(\CC)c2ccc(OC(=O)CC)cc2)cc1 | -14.7% (inactive) | – |
| CC1(C)C2=CCCC(C)(C)[C@]23CC[C@H]1C3 | 21.9% (inactive) | – |
| Cc1oc(C)c(C(=O)Nc2ccccc2)c1C | 1.53% (inactive) | – |
| C[C@]12CCC(=O)C=C1C=C[C@@H]1[C@@H]2CC[C@@]2(C)[C@H]1CC[C@@]21CCC(=O)O1 | -10.8% [at 35.3 µM] (inactive) | – |
| CCNC(=O)N1CCN(CCCC(c2ccc(F)cc2)c2ccc(F)cc2)CC1 | 18.2% [at 35.3 µM] (inactive) | – |
| C=C(C)C(=O)OCCOC(=O)CC(C)=O | -5.06% (inactive) | – |
